# Sm TGR inh – inhibitors of Schistosoma mansoni thioredoxin glutathione reductase; 360,000 tested, 3% active; Q962Y6; purified TGR, DTNB reduction, TNB absorbance 405 nm; Potency, µM (doses to about 114 µM), without a hit: at the top dose activity change, negative = inhibition, hits mostly inhibitors; further: nearly all actives have a fitted effect of over 60% in size
#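 TGR 20 nM + NADPH 100 uM (dispensed conc.), cpd preinc 15 min RT; start with NADPH (500 uM addition) then DTNB (15 mM addition). Kinetic TNB absorbance, 405 nm filter. Four-parameter Hill fit across titration.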
# TbPYK inhibitor – inhibitors of Trypanosoma brucei pyruvate kinase; AID 624173; Q57TT1; 410,000 tested, 0.12% active; TbPYK enzyme, Kinase-Glo Plus ATP luminescence, 45 min; Potency, µM (titrated, usually from 76.8 µM), inactives show at the top dose activity, negative = inhibition, actives largely listed as inhibitors; further: nearly all actives have a fitted effect of over 50% in size
#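 Glycolytic pyruvate kinase of T. brucei was incubated with substrate, test compound and 130 uM ADP for 45 minutes at room temperature. Luminescent Kinase-Glo Plus signal was measured after 10 minutes.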
# AMA1 RON2 block – inhibitors of Plasmodium falciparum AMA1-RON2 interaction | 360,000 tested, 0.2% active | Potency, µM (series often up to 58.2 µM), without a hit: top-dose activity change, negative = inhibition, usual class: inhibitors | AlphaScreen AMA1-biotinylated RON2 peptide binding;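 further: 0% = vehicle wells and -100% = peptide control; nearly all actives have a fitted effect of over 45% in size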
#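 AMA1 (3D7) with his tag at 25 nM final met compounds first, then biotinylated RON2 peptide at 25 nM; detection used donor plus acceptor beads, 10 µg/mL apiece, read by AlphaScreen after 30 min at room temperature.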
# LmPK inh – blocks Leishmania mexicana pyruvate kinase activity; purified LmPK, Kinase-Glo ATP luminescence, 1 h; Potency, µM (top dose mostly 57.5 µM), for inactives: top-dose activity change, negative = inhibition, usual class: inhibitors; 290,000 tested, 0.37% active
# Target sequence (Q27686 whole entry, looked up): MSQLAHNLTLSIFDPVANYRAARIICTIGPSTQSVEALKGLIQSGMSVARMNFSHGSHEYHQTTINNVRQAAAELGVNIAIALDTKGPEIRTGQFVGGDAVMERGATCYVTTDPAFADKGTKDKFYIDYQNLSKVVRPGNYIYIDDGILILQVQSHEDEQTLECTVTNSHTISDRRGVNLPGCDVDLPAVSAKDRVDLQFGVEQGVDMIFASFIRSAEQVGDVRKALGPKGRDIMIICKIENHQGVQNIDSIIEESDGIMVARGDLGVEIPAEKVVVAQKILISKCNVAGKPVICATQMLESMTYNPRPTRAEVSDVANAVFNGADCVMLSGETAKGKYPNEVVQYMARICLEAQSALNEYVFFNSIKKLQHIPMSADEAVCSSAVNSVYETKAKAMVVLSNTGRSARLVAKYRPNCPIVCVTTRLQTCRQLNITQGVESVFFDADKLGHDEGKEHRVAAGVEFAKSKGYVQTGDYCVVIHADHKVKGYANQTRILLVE
#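 Purified LmPK (0.1 nM) converted ADP (0.1 mM) to ATP with PEP (0.5 mM) in imidazole buffer pH 7.2 with KCl and MgCl2, 1 h at room temperature. ATP was read by Kinase-Glo luminescence; data normalized to uninhibited and no-enzyme controls.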
# RE007 growth inh – less growth of the S. pombe RE007 Vpr strain; 360,000 tested, 0.21% active; Potency, µM (titrated, usually from 92.2 µM), for the others: at the highest dose activity change, negative = less growth, usual class: inhibitors; AID 651644; S. pombe RE007 Vpr strain, BacTiter-Glo ATP luminescence, 24 h; active means well fitted falling curve with a large enough effect; inconclusive means small, poorly fitted or top-dose-only effect; inactive means no such curve, though single readings can be large or run the other way; further: nearly all actives have a fitted effect of over 50% in size
#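 Fission yeast RE007 carrying one integrated HIV-1 vpr copy, seeded at OD 0.01 in PMG+AL medium with 23 nL pinned compound. Grown 24 h at 30 degrees; viability read by BacTiter-Glo luminescence after 5 min.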
# An asterisk follows results filed as active; ? = inconclusive; . = no result given; ! = a repeat was not active; [ ] = remark or other dose. Only some compounds are listed: those with a hit (about 3.2% of all), similar ones and a draw of the others. Unless noted, the call rests on the fitted dose curve; in most records, active means well fitted curve in the direction sought with a large enough effect; inconclusive means small, poorly fitted or top-dose-only effect, or another doubt; inactive means no such curve, though single readings can be large; an effect the other way counts as inactive or inconclusive. Unless noted, on the % scale 0 is the no-effect control and ±100 the full control effect; potency means the concentration at half of the fitted maximal effect.
SMILES,Sm TGR inh,TbPYK inhibitor,AMA1 RON2 block,LmPK inh,RE007 growth inh
COc1ccccc1/C=C/CN1CCC(Oc2ccc(C(=O)N3CCCC3)cc2)CC1,-3%,-5%,-11%,-2%,-10%
Cc1c(C(=O)Oc2cc(N)n(S(C)(=O)=O)n2)cccc1[N+](=O)[O-],8.9µM*,-6%,-3%,-11%,4%
CC(C)c1ccc(NC(=O)[C@H]2O[C@@H]3OC(C)(C)O[C@@H]3[C@H]3OC(C)(C)O[C@H]32)cc1,0%,?,.,.,.
O=[N+]([O-])c1ccc(O)c(C=Nc2ccc3c(c2)OCO3)c1,0%,-11%,-6%,1%,-29%
Fc1ccc(NCc2cn3ccccc3n2)cc1,-8%,6%,-6%,11µM*,2%
O=S(=O)(c1ccc(Br)cc1)c1nc(-c2ccco2)oc1SCc1ccccc1Cl,-8%,-16%,.,.,.
COc1ccccc1N1CCN(c2ncnc3c2cnn3-c2cc(Cl)ccc2C)CC1,15%,1%,.,.,.
CS(=O)(=O)N1CCC[C@@]2(CCN(c3ccccn3)C2)C1,.,-1%,.,.,.
COc1ccc(S(=O)(=O)Cc2ccc(C(=O)NCc3ccco3)o2)cc1,40µM*,-3%,3%,1%,-5%
COc1cc2c(cc1OC)C1O[C@](CCCCN3C(=O)c4ccccc4C3=O)(C2)OC2=C1C(=O)c1ccccc1C2=O,4µM*,.,.,-8%[11.5 µM],.
Nc1nc2ccccc2n1C(=O)c1ccccc1,.,?,59%,6.3µM*,?
Cc1ccc(C(C[N+](=O)[O-])c2c(N)n(C)c(=O)n(C)c2=O)cc1 (centres undefined),-27%,-10%,14%,-2%,?
CCC(C)(C)c1ccc(CC(C)CN2C[C@@H](C)O[C@@H](C)C2)cc1 (some centres undefined),.,3%,.,.,.
COC(=O)c1ccc(CSC(=N)N)o1,-1%,4%,7%,-2%,-1%
O=[N+]([O-])c1cc([N+](=O)[O-])c2cccnc2c1Oc1ccccc1O,0.28µM*,1%,?,4%,-10%
N#C/C(=C(/O)CCl)c1nc2ccccc2[nH]1,25µM*,-6%,63%,0%,-21%
COc1cccc(CNC(=O)CSC2=Nc3ccccc3C3=NC(C(C)C)C(=O)N23)c1 (centres undefined),0%,-5%,.,.,.
c1ccc(-c2noc(-c3ccc4c(c3)OCO4)n2)nc1,-5%,11µM*,7%,3.2µM*,?
Cc1ccc(SCC(=O)c2ccc(CC(=O)O)s2)cc1,30%,-6%,15%,7%,-2%
Cc1ccc(C)c(-c2csc(NC(=O)C3=COCCO3)n2)c1,0%,-1%,-9%,.,25µM*
COc1ccc(N2CCN(CCCNC(=O)c3ccc(CS(=O)(=O)c4ccc(OC)cc4)o3)CC2)cc1,-6%,-5%,-13%,8%,16%
CCOc1ccc(N(C(C)C(=O)NCc2ccco2)S(C)(=O)=O)cc1 (centres undefined),45µM*,-3%,-2%,1%,0%
O=C1NN=C(CSc2n[nH]c(=S)s2)CS1,40µM*,-23%,41%,-4%,7%
Cc1cc(N2CCN(c3cccc(C)c3C)CC2)n2nc(C)c(-c3ccc(Cl)cc3)c2n1,-3%,-9%,.,.,.
O=C(O)c1ccc(-n2[nH]c3c(c2=O)CCCC3)cc1,35µM*,?,-17%,2%,-7%
SMILES,Sm TGR inh,TbPYK inhibitor,AMA1 RON2 block,LmPK inh,RE007 growth inh
CCn1c(-c2ccc(Cl)cc2)n[nH]c1=S,-6%,?,36%,?,-9%
CCOC(=O)/C(C#N)=C\C1=C(N2CCOCC2)CC(C)(C)OC1,32µM*,-2%,8%,0%,24%
CCOc1ccc2[nH]c(=O)c(C(c3nnnn3Cc3ccco3)N3CCC(C)CC3)cc2c1 (centres undefined),45µM*,-24%,-2%,-3%,3%
CN(C(=S)NC(=O)c1ccc(F)cc1)C1CCCCC1,3%,-5%,92%,0%,13%
CCCCn1cc(S(=O)(=O)c2ccc(Cl)cc2)c(=O)c2cc(F)c(N3CCCC(C)C3)cc21 (centres undefined),-4%,-2%,.,.,.
c1ccc(Cn2ncc3c(N4CCN(C(c5ccccc5)c5ccccc5)CC4)ncnc32)cc1,45µM*,-4%,6%,10%,-1%
O=C(/C=C/c1ccc(-c2ccccc2[N+](=O)[O-])o1)c1ccco1,35µM*,2%,?,4%,-16%
CC(NC(=O)c1ccc(CS(=O)(=O)c2cccc(C(F)(F)F)c2)o1)c1ccc2c(c1)OCCO2 (centres undefined),7%,-1%,12%,10%,4%
Cc1cc2cc(CN(CCCO)S(=O)(=O)c3cccc4nsnc34)c(=O)[nH]c2cc1C,-8%,-2%,-5%,2%,-14%
Cc1cc(C)c(C#N)c(OCc2ccc(Cl)nc2)n1,89µM*,1%,23%,0%,1%
COc1cc(C(=O)NC2CC(=O)N(c3cccc(F)c3)C2)cc(OC)c1OC (centres undefined),12%,-14%,.,.,.
Cc1ncc(CO)c2c1Oc1nc(-c3ccccc3)nc(SCC(=O)N3CCCCC3)c1C2,32µM*!,0%,-10%,1%,1%
N#C/C(=C(\O)Cc1ccccc1)c1nc2ccccc2[nH]1,-6%,-6%,4%,0%,18%
Cc1cc(=O)n(CC(=O)O)c2ccccc12,13%,-1%,-1%,1%,5%
COCCn1c(C)cc(O)c(C(c2ccccc2)N2CCN(C)CC2)c1=O (centres undefined),6.3µM*,1%,.,.,.
CCOc1ccc2[nH]c(=O)c(C(c3nnnn3C3CCCCC3)N3CCN(CC)CC3)cc2c1 (centres undefined),0%,-1%,-4%,0%,-10%
CCc1ccc(S(=O)(=O)/N=C2\C=C(Nc3cccc(C(=O)O)c3)C(=O)c3ccccc32)cc1,-23%,-23%,?,-20%,-11%
Cc1ccc(N2C(=O)/C(=C/c3ccc(CN(CCC#N)S(C)(=O)=O)o3)C(=O)NC2=S)cc1,2.8µM*,?,0%,15%,1%
CCOc1ccc(-n2c(=O)c3c4c(sc3n(Cc3cccc(Cl)c3)c2=O)CCCC4)cc1,0%,-9%,.,.,.
CCC1CCCCN1CC(=O)c1c(C)[nH]c2ccccc12 (centres undefined),45µM*,-1%,42%,-4%,4%
O=C(Nc1cccnc1)c1cccs1,2%,3%,-2%,-1%,7%
Cc1ccc2oc3c(c(=O)c2c1)C(c1ccc(F)cc1)N(CCCN1CCOCC1)C3=O (centres undefined),32µM*,.,.,3%,.
COc1cc(C(CCN2CCCC(C)C2)c2c(OC)cc(OC)c3c(-c4ccccc4)cc(=O)oc23)cc(OC)c1OC (centres undefined),-32%,-1%,-17%,7%,7%
CCOc1c(Cl)cc(CNc2ccc3[nH]c(=O)[nH]c3c2)cc1OC,-22%,-3%,.,.,.

# Source: PubChem BioAssay (National Center for Advancing Translational Sciences (NCATS))
